Screens deposited in PubChem by National Center for Advancing Translational Sciences (NCATS).
Most compounds without a hit are left out; they make up all but 1.9% or so of the library.
ClpP mod – qHTS Assay for Activators of ClpP. ATP-dependent Clp protease proteolytic subunit (Bacillus subtilis (strain 168)), P80244. purified B. subtilis ClpP, FRET peptide cleavage, 20 min. Potency, µM (titrated, usually from 57.5 µM), without a hit: top-dose activity change, negative = active. 340,000 tested, 1.9% active. AID 651965, 2013; active = well fitted falling curve with a large enough effect; inconclusive = small, poorly fitted or top-dose-only effect; inactive = no such curve, though single readings can be large or run the other way; note: potency is the fitted concentration of half-maximal effect; the source files actives as falling curves though it sought activators and does not explain the sign; nearly all actives have a fitted effect of over 65% in size
Target sequence (P80244 whole entry, looked up): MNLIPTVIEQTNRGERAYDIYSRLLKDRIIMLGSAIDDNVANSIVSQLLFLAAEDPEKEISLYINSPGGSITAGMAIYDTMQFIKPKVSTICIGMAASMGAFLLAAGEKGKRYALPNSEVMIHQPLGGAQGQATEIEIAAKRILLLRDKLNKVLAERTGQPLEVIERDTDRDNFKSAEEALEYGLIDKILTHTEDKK
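Purified B. subtilis ClpP, 10 microg/mL final in Tris/HCl pH8 with KCl, BSA, glycerol and Tween-20, cleaved an Abz/nitrotyrosine-quenched decapeptide. Fluorescence (ex 320, em 430) was read at 0 and 20 min at room temperature. Delta was normalized to 5.8 microM ADEP and DMSO/no-enzyme controls.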
Pin1 inhibitor – inhibitors of human Pin1; Pin1 FP peptide displacement, HiFluor488, 10 min; Potency, µM (titrated, usually from 115 µM), for the others: at the top dose activity, negative = inhibition, usual class: inhibitors; 390,000 tested, 0.009% active; active = well fitted inhibition curve with a large enough effect in the polarisation, with a control signal flat, not every such curve was filed as active; inconclusive = small, poorly fitted or top-dose-only effect, or effect the other way, or a change in a side signal; inactive = no such curve, though single readings can be large or run the other way; the % refers to the polarisation; note: potency is the fitted concentration of half-maximal effect; % is set by controls: 0 for no effect and ±100 for the full control effect
Target sequence (Q13526 whole entry, looked up): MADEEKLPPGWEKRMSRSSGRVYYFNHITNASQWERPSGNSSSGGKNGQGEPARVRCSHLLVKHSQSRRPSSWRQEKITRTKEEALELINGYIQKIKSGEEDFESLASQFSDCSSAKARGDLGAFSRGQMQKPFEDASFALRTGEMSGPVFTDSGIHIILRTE
PKM2 activator – increases activity of human pyruvate kinase M2 | purified PKM2, Kinase-Glo ATP luminescence, activation; response scale: 0% is enzyme alone, no compound | 260,000 tested, 0.34% active | Potency, µM (titrated, usually from 57.5 µM), for inactives: at the highest dose activation, most hits filed as activators | AID 1631 | P14618; note: potency is the fitted concentration of half-maximal effect; % is set by controls: 0 for no effect and ±100 for the full control effect; nearly all actives have a fitted effect of over 55% in size
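hPK-M2, >95% pure; 0.1 mM ADP / 0.5 mM PEP final; imidazole pH7.2 buffer w/ 7 mM MgCl2, 50 mM KCl; 1 h RT; Kinase-Glo lum. Intermediate enzyme activity for dual inhibitor/activator qHTS.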
USP2a inh – blocks human ubiquitin-specific protease USP2a; USP2 core, Ub-CHOP2 coupled fluorogenic reporter, 485/531; Potency, µM (highest dose often 38.3 µM), for the others: top-dose activity change, negative = inhibition, hits mostly inhibitors; 330,000 tested, 0.01% active;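 note: potency is the fitted concentration of half-maximal effect; plate controls were DMSO wells for no effect and full inhibition by NEM control for full effect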
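Cell-free coupled assay: 10nM USP2 core preincubated 30min RT with compound in Tris-HCl pH 8.0/CaCl2/CHAPS buffer, then 25nM Ub-CHOP2 and 25nM reporter substrate; fluorescence (Ex 485/Em 531) read after 60min RT, normalized to NEM inhibition, concentration-response curves fitted.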
a7 integrin act – activates integrin-mediated alleviation for muscular dystrophy | alpha7betagal myoblasts, beta-gal FDG fluorescence, 48 h | Potency, µM (titrated, usually from 38.3 µM), for the others: at the top dose activation, hits mostly activators | 350,000 tested, 0.064% active;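 note: potency is the fitted concentration of half-maximal effect; 100% = response of the positive control SU9516; nearly all actives have a fitted effect of over 60% in size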
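alpha7betagal+/- myoblasts (passage 13, 250/well) treated 48 h at 37C with compounds at 1:260 dilution of DMSO stock. Lysed, then beta-galactosidase activity read as FDG fluorescence (ex 480/em 540) after 30 min, with pre-read for autofluorescence.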
IL-2 act – activates IL-2 in a cell-based reporter assay. IL-2 activation reporter assay, cell-based qHTS; stimulated with anti-CD3/CD4/CD28 beads; in transgenic mouse T cells. activation, % (series mostly up to about 46 µM). 360,000 tested, 0.065% active. AID 652025; in the data active = activation above about 50%; inconclusive = mostly about 30% to 49%; note: 0% is about no effect
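Unstimulated transgenic mouse T cells preincubated 60 min with compound, then stimulated with anti-CD3/anti-CD4-coated beads plus anti-CD28 for 18 h at 37 degrees C. IL-2 response read as EGFP and DsRed fluorescence by plate cytometry.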
Numbers without * were called inactive; ? = inconclusive; . = no result given; [ ] = another dose, or the depositor's remark. Unless noted, calls come from the whole dose curve; as a rule, active = well fitted curve in the direction sought with a large enough effect; inconclusive = small, poorly fitted or top-dose-only effect, or another doubt; inactive = no such curve, though single readings can be large; an effect the other way counts as inactive or inconclusive.

SMILES | ClpP mod | Pin1 inhibitor | PKM2 activator | USP2a inh | a7 integrin act | IL-2 act
NCCCN(Cc1ccc(Cl)c(Cl)c1)c1ccc(Br)cn1 | -4% | 2% | . | . | . | .
COC(=O)Cn1c(=NC(=O)c2ccc(OC)cc2)sc2cc(OC)ccc21 | 25µM* | 7% | 9% | 0% | 33% | 0
Clc1cccc(-c2cc3nc4c(c(N5CCN(c6cnccn6)CC5)n3n2)CCCC4)c1 | 10µM* | -2% | -4% | 2% | 11% | -4
Cc1ccc(C(=O)Nc2nnc(SCc3cc(=O)n4ccc(C)cc4n3)s2)cc1 | 5% | 0% | . | . | . | .
Cc1c(C(=O)O)cccc1-n1c(C)cc(/C=N/Nc2ccc([N+](=O)[O-])cn2)c1C | 1% | 15% | 4% | 1% | 2.8µM* | 3
COc1ccc(-c2cc(=O)oc3c4c(ccc23)OCN(Cc2ccccc2)C4)cc1 | -7% | -2% | . | . | . | .
Cc1ccc2nc(/C(C#N)=C\c3ccc(N4CCOCC4)o3)[nH]c2c1 | 1% | ? | -1% | ? | -7% | ?
Cc1cccc2c(=O)n3c(cc12)-c1[nH]c2ccccc2c1CC3 | 14µM* | ? | . | . | 10% | ?
COc1ccccc1CNc1ncnc2c1c(-c1ccccc1)cn2-c1cccc(C)c1 | 28µM* | -2% | . | . | . | .
CCNc1nc(OC)nc(Oc2ccc(C(=O)OC)cc2)n1 | 1% | 13% | 2% | -4% | -11% | 1
CCCCCc1c2c(cc(O)c1C(=O)O)OC(=O)c1c(cc(OC)cc1C(=O)CCCC)O2 | 1% | 18µM* | 0% | 1% | 10% | -1
COC(=O)Nc1ccc(S(=O)(=O)N2CCC(C(=O)N(C)C3CCCCC3)CC2)cc1 | 13µM* | -1% | 3% | 0% | 1% | -1
CCn1c2ccccc2c2cc(C#N)c(N)nc21 | 4% | 19% | . | . | -25% | 1
CCOC(=O)c1[nH]c2ccc(OCC)cc2c1NC(=O)CN1CCC2(CC1)OCCO2 | 25µM* | 7% | 0% | 1% | -4% | 0
COc1ccc2cc(C#N)c(SCC(=O)NNC(=O)Cc3ccccc3)nc2c1 | ? | 26% | -8% | 4% | -41% | 2
CCN(CC)c1ccc(/C=N/NC(=S)NCc2ccccc2)cc1 | 25µM* | 3% | 2% | 2% | -25% | -2
Cc1ccc(N=Nc2c(N)[nH]n3c(=O)cc(-c4ccccc4)nc23)cc1 | 28µM* | -11% | 3% | 1% | -5% | -3
C[n+]1c(/C=C/c2ccc(N)cc2)sc2ccccc21 | -6% | . | . | . | . | .
COC(=O)c1cn(NC(=O)c2ccc(OC)c(OC)c2)c(=O)c2ccccc12 | 29% | 8% | ? | 1% | 6% | 1
CC(=O)Nc1ccc2oc(-c3cc(F)c(F)cc3Cl)nc2c1 | 18µM* | 9% | -2% | 2% | 0% | 2
O=C(NCCc1csc(-c2ccccc2)n1)c1cccs1 | ? | -3% | -4% | -3% | 22% | -3
CCN1C(=O)[C@H]2[C@@H](c3ccc(-c4ccc(OC)cc4)c(OC)c3)N[C@@](Cc3ccccc3)(C(=O)OC)[C@H]2C1=O | 25µM* | 15% | . | 1% | -14% | 0
CC(C)CNc1nc(C#N)nc(Nc2ccccc2)n1 | . | -4% | . | . | . | .
Cn1c2ccccc2c2cnn(CC(=O)O)c(=O)c21 | 32µM* | -14% | 0% | 0% | 3% | -1
CCOC(=O)c1[nH]c2ccc(OC)cc2c1NC(C)=O | 25µM* | -8% | -2% | 0% | 3% | 0
Cc1c(C(=O)NCc2ccoc2)oc2ccc3c(c12)C(=O)CC(C)(C)O3 | 28µM* | -1% | ? | -4% | -6% | -4
Cc1sc2ncnc(N=Nc3c(O)[nH]c4ccccc34)c2c1C | 1% | -13% | -9% | 4% | 5% | 13
